# Results: PubChem BioAssay (NCATS)
# Results filed as inconclusive are left out. Active and inactive are the calls of the source. Unless noted, calls come from the whole dose curve.
# Tests used:
# [1] = target: Peroxisome proliferator-activated receptor delta (Homo sapiens) (UniProt Q03181); assay: qHTS assay for small molecule agonists of peroxisome proliferator-activated receptor delta signaling (AID 588534);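 note: 0% = DMSO basal wells and 100% = positive control agonist at 10 µM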
# How it was run: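 Cell-based beta-lactamase reporter assay run in agonist mode: cells seeded and incubated 5 hrs at 37 C, compounds added and incubated 18 hrs at 37 C. CCF4 dye fluorescence read after 2 hrs at RT; EC50 and efficacy from Hill fits.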
# [2] = qHTS assay for small molecule antagonists of peroxisome proliferator-activated receptor delta signaling (AID 588535); details: HEK293T PPARd-UAS-bla, beta-lactamase FRET ratio, 18 h; 460 nm channel;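 note: cells co-treated with a PPAR-delta agonist as stimulator during compound exposure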
# How it was run: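 GeneBLAzer PPAR-delta-UAS-bla HEK293T cells in medium with 2% charcoal/dextran FBS were preincubated 5 hrs at 37 C, then given compounds, incubated 18 hrs at 37 C, and read by CCF4 beta-lactamase fluorescence; IC50 from Hill fits.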
# [3] = target: Vitamin D3 receptor (Homo sapiens) (UniProt P11473); assay: qHTS assay for small molecule antagonists of vitamin D receptor signaling (AID 588541);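 note: receptor activated by calcitriol during compound treatment; series mostly up to about 77 µM; % is set by controls: 0 for no effect and ±100 for the full control effect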
# How it was run: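 VDR-UAS-bla HEK293T cells (2000/well, 2% charcoal-stripped FBS) were treated with titrated compounds plus 1-alpha,25-dihydroxyvitamin D3 (50 nM or 3 nM final) for 16 h at 37 C. CCF4 beta-lactamase fluorescence was read; Hill fits gave IC50.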
# [4] = target: Vitamin D3 receptor (Homo sapiens) (UniProt P11473); assay: qHTS assay for small molecule agonists of vitamin D receptor signaling (AID 588543);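 note: 0% = DMSO basal and 100% = reference agonist control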
# How it was run: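 Measured: β-lactamase reporter activity (CCF4, 405 nm excitation, 460/530 nm emission) in HEK293T VDR-UAS-bla cells after 16 h compound exposure at 37 °C. Normalization against 50 nM 1α,25-dihydroxyvitamin D3 and DMSO; Hill-fit EC50.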
# [5] = qHTS assay for small molecule agonists of retinoid X receptor alpha signaling (AID 588544); details: HEK293T RXRa-UAS-bla, beta-lactamase reporter, 18 h; 530 nm emission;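 for activation: 0% = DMSO basal wells and 100% = reference agonist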
# [6] = target: Retinoic acid receptor RXR-alpha (Homo sapiens) (UniProt P19793); assay: as above
# [7] = target: Thyroid hormone receptor beta (Homo sapiens) (UniProt P10828); assay: qHTS assay for small molecule agonists of thyroid hormone receptor beta signaling (AID 588545)
# How it was run: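 In this cell-based screen, titrated compounds act on HEK 293 cells held in medium with 2% charcoal/dextran FBS, NEAA and pyruvate for 18 hrs at 37 C. Responses are expressed relative to T3 (10 nM) as 100% and basal DMSO as 0%.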
# [8] = qHTS assay for small molecule antagonists of retinoid X receptor alpha signaling (AID 588546; active = well fitted inhibition curve with a large enough effect in the signal ratio, with a control signal flat, not every such curve was filed as active; the % refers to the signal ratio;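 note: cells stimulated with 9-cis-retinoic acid as agonist; % is set by controls: 0 for no effect and ±100 for the full control effect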); details: HEK293T RXRa-UAS-bla, beta-lactamase ratio, antagonist mode; measured here: W530 green channel, cytotoxicity proxy
# How it was run: (§1)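 Beta-lactamase reporter inhibition, read as CCF4 fluorescence ratio (ex 405, em 460/530 nm) after 2 h at RT. HEK293T UAS-bla cells, 2500/well, were stimulated with 9-cis-RA at 500 or 100 nM final alongside test compound for 18 h at 37 C.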
# [9] = target: Retinoic acid receptor RXR-alpha (Homo sapiens) (UniProt P19793); assay: as above; details: HEK293T RXRa-UAS-bla, beta-lactamase ratio, antagonist mode
# How it was run: as §1
# [10] = target: Thyroid hormone receptor beta (Homo sapiens) (UniProt P10828); assay: qHTS assay for small molecule antagonists of thyroid hormone receptor beta signaling (AID 588547; active = well fitted inhibition curve with a large enough effect in the signal ratio, with a control signal flat, not every such curve was filed as active; the % refers to the signal ratio;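 note: cells stimulated with 0.4 nM T3 agonist during compound exposure; series mostly up to about 77 µM; % is set by controls: 0 for no effect and ±100 for the full control effect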); details: TR-UAS-bla HEK293, beta-lactamase ratio, antagonist mode, 18 h
# How it was run: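 TR-UAS-bla GripTite HEK293 cells in 2% charcoal/dextran FBS medium were preincubated 4 h at 37 C, given compound (0.59 nM to 92 uM) plus 0.4 nM T3 (final) for 18 h, then CCF4 for 2 h at RT; Hill fit gave IC50.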
# [11] = qHTS assay for small molecule activators of the p53 signaling pathway (AID 651743; active = well fitted activation curve with a large enough effect in the signal ratio, not every such curve was filed as active; the % refers to the signal ratio; note: series mostly up to about 92 µM; % of control where 0% means no effect); details: HCT-116 p53RE-bla, beta-lactamase FRET ratio, 16 h; activation: stronger effect = higher value
# How it was run: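 p53RE-bla HCT-116 cells with a stably integrated beta-lactamase reporter under p53 response elements were plated, rested 5 hours at 37 C/5% CO2, then exposed to compounds in DMSO for 16 hours at 37 C. LiveBLAzer B/G FRET substrate was read after 2 hours at room temperature.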
# [12] = qHTS assay for small molecule activators of the nuclear factor-kappa B (NF-kB) signaling pathway (AID 651749; active = well fitted activation curve with a large enough effect in the signal ratio; the % refers to the signal ratio; note: series mostly up to about 77 µM; % of control where 0% means no effect); details: NF-kB-bla ME-180 cells, beta-lactamase FRET ratio, 16 h; activation: stronger effect = higher value
# How it was run: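 ME-180 cells stably carrying a beta-lactamase reporter under an NF-kB response element were exposed to compound or DMSO vehicle for 16 hr at 37C, 5% CO2. Pathway activation was read by FRET, since reporter expression disrupts FRET.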
# [13] = target: Peroxisome proliferator-activated receptor alpha (Homo sapiens) (UniProt Q07869); assay: qHTS assay for small molecule agonists of the peroxisome proliferator-activated receptor alpha (PPARalpha) signaling pathway (AID 651778; active = well fitted curve in the direction sought with a large enough effect; an effect the other way counts as inactive or inconclusive; note: % of control where 0% means no effect); details: PathHunter PPARalpha complementation, chemiluminescence, 6 h; max response: stronger effect = higher value
# How it was run: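 Cells plated at 2,000/well and held overnight at 37 C, 5% CO2, then compound added by pin tool for 6 hr; after PathHunter detection reagent and 60 min at room temperature, chemiluminescence from enzyme complementation was read.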
# [14] = qHTS assay for small molecule agonists of the antioxidant response element (ARE) signaling pathway measured by Nrf2-dependant transcriptional activity (AID 720636; active = well fitted curve in the direction sought with a large enough effect in the repeat runs; an effect the other way counts as inactive or inconclusive; note: % of control where 0% means no effect)
# How it was run: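 ARE-luc HepG2 cells carrying an Nrf2-responsive luciferase reporter were plated in medium with 1% dialyzed FBS, left 6 hr at 37 C to attach, then exposed to compound for 16 hr. Luciferase luminescence was read after ONE-Glo addition.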
# [15] = qHTS assay for small molecule agonists of the antioxidant response element (ARE) signaling pathway measured by Nrf2-dependant transcriptional activity - cell viability counter screen (AID 720653; active = well fitted curve in the direction sought with a large enough effect in the repeat runs; an effect the other way counts as inactive or inconclusive; note: % is set by controls: 0 for no effect and ±100 for the full control effect); details: ARE-bla HepG2 viability, CellTiter-Glo ATP luminescence, 16 h; max response: stronger effect = lower value
# How it was run: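 ARE-bla HepG2 cells (2,000/well) rested 5 hrs at 37C/5% CO2, then exposed to compounds in DMSO for 16 hrs. Viability was read in the same wells as intracellular ATP by luminescence, 30 min at room temperature after reagent addition.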
# [16] = qHTS assay for cell viability of HEK293 cells (AID 743288; active = well fitted curve in the direction sought with a large enough effect; an effect the other way counts as inactive or inconclusive; note: % is set by controls: 0 for no effect and ±100 for the full control effect; nearly all actives have a fitted effect of over 50% in size); details: ATP luminescence (CellTiter-Glo), 18 h; max response: stronger effect = lower value
# How it was run: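 Luminescent ATP quantitation served as the viability read-out. Cells (parental HEK293, 2,000/well) received compounds after at least 5 h at 37 C and were exposed for 18 h before a 30 min room-temperature reagent step.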
# [17] = qHTS assay for small molecule activators of the human pregnane X receptor (PXR) signaling pathway (AID 720659; call rule not given here; note: 0% is about no effect)
# [18] = target: Cytochrome P450 3A4 (Homo sapiens) (UniProt P08684); assay: qHTS Assay for Inhibitors and Substrates of Cytochrome P450 3A4 (AID 884; active = well fitted curve in the direction sought with a large enough effect; an effect the other way counts as inactive or inconclusive; note: potency is the fitted concentration of half-maximal effect; nearly all actives have a fitted effect of over 50% in size)
# How it was run: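 20 nM human CYP3A4 with 25 uM Luciferin-PPXE (at KM) in 200 mM KPO4, preincubated 10 min with compound; NADPH regeneration started a 60 min RT reaction. Luciferin detected by luminescence, normalized to 57 uM ketoconazole as full inhibition.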
# Chain of Peroxisome proliferator-activated receptor delta (Homo sapiens) (Q03181 whole entry, looked up): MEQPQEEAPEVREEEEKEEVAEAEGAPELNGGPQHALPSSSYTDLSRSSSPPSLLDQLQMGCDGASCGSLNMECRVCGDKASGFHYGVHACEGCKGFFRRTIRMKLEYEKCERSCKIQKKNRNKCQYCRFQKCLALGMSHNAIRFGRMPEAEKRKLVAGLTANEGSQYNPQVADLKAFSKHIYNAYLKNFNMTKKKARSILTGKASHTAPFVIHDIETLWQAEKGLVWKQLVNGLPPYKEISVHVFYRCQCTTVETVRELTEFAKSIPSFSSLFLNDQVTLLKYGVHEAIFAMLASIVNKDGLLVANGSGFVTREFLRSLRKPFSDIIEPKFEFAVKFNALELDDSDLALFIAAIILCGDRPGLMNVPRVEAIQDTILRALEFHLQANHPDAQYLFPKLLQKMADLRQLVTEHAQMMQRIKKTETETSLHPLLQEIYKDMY
# Chain of Retinoic acid receptor RXR-alpha (Homo sapiens) (P19793 whole entry, looked up): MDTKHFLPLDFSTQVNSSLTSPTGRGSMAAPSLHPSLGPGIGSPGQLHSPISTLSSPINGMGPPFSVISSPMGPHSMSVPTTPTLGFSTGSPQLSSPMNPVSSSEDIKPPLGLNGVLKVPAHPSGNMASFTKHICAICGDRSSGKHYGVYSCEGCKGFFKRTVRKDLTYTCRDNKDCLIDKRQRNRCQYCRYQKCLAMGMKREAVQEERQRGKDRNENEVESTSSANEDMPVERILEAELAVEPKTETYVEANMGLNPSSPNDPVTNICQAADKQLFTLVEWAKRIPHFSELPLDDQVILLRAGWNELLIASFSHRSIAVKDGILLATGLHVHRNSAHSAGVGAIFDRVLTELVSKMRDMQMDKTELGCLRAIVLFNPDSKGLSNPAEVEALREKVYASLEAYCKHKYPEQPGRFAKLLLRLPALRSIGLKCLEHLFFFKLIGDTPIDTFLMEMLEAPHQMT
# Chain of Cytochrome P450 3A4 (Homo sapiens) (P08684 whole entry, looked up): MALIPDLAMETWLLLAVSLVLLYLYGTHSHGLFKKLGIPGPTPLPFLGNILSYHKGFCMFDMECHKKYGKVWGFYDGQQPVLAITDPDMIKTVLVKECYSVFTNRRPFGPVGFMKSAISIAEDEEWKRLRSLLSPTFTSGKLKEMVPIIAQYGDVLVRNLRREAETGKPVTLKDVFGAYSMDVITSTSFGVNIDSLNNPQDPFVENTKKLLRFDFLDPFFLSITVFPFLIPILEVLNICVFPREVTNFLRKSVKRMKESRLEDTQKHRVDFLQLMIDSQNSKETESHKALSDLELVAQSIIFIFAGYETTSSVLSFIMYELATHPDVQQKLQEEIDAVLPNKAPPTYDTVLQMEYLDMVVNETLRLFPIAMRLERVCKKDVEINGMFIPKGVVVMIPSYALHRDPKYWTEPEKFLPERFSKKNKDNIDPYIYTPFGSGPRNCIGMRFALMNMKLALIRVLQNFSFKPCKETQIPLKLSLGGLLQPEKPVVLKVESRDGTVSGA
# Chain of Vitamin D3 receptor (Homo sapiens) (P11473 whole entry, looked up): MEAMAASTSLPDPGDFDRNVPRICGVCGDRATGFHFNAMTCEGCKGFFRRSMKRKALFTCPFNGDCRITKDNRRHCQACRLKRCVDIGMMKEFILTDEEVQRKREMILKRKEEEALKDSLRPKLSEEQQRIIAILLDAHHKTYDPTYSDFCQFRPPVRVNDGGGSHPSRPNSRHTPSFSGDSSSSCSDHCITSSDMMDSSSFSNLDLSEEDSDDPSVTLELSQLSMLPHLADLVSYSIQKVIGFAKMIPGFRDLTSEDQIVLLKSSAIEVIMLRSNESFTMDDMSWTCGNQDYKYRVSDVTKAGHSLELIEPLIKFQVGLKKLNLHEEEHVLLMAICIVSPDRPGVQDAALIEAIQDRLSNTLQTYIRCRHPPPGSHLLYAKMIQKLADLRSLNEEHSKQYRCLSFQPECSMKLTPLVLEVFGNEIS
# Chain of Thyroid hormone receptor beta (Homo sapiens) (P10828 whole entry, looked up): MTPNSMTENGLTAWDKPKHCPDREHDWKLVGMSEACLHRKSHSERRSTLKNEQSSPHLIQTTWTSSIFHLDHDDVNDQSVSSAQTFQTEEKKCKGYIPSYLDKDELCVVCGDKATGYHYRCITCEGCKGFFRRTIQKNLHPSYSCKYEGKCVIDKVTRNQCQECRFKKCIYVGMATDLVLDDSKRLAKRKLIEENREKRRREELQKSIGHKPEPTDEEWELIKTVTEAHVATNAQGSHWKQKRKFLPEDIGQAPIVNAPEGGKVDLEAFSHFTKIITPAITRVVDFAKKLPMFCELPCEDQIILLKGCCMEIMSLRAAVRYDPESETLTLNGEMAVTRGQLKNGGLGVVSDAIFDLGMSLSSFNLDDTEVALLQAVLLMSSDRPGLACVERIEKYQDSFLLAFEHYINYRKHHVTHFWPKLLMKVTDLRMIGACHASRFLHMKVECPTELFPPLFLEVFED
# Chain of Peroxisome proliferator-activated receptor alpha (Homo sapiens) (Q07869 whole entry, looked up): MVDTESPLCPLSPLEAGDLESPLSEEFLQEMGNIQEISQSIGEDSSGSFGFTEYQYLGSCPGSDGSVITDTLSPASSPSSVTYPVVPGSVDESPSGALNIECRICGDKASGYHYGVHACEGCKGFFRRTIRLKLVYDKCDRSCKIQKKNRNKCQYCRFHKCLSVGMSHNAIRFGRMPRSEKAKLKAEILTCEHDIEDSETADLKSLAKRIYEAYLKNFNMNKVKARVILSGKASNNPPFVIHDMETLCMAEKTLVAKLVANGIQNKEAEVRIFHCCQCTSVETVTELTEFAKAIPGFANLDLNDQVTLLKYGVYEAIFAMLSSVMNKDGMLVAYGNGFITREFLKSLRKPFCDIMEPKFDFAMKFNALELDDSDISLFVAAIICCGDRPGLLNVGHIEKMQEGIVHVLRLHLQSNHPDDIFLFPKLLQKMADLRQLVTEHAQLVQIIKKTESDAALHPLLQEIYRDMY
compound,measurement,setting,value
CC(C1CC1)C(O)(Cn1cncn1)c1ccc(Cl)cc1 (stereo not drawn),outcome,[1],inactive
same,max response,[2],49.1%
same,Potency,[3],inactive
same,outcome,[4],inactive
same,max response,[5],4.53%
same,Potency,[6],inactive
same,Potency,[7],inactive
same,max response,[8],-3.3%
same,max response,[9],-4.42% (inactive)
same,activity change % (negative = inhibition),[10],-18.1% (inactive)
same,activation,[11],-2.39% (inactive)
same,activation,[12],-1.89% (inactive)
same,max response,[13],-1.34% (inactive)
same,Potency,[14],inactive
same,max response,[15],-0.0614% (inactive)
same,max response,[16],-14% (inactive)
same,outcome,[17],inactive
OC1CCCCCCCCCCC1,outcome,[1],inactive
CC/C=C/CCCCCCCCCCOC(C)=O,outcome,[1],inactive
O=Cc1c(Cl)cccc1Cl,outcome,[1],inactive
OCCC(F)(F)C(F)(F)C(F)(F)C(F)(F)C(F)(F)C(F)(F)C(F)(F)C(F)(F)F,outcome,[1],inactive
O=C1c2c(O)ccc([N+](=O)[O-])c2C(=O)c2c([N+](=O)[O-])ccc(O)c21,Potency,[18],7.94 µM (active)
C=CCn1c(=O)n(CC=C)c(=O)n(CC=C)c1=O,Potency,[18],10 µM (active)
